Assay outcomes deposited in PubChem by National Center for Advancing Translational Sciences (NCATS).
A selection: hits, their analogues and other compounds. The true share with any hit is near 2.4%.
D2 PAM-1 – D2 dopamine receptor (human) potentiation | potentiation, % at 10 µM | P14416 | 340,000 compounds, 0.34% hits | HEK293 T-REx D2, calcium flux, EC20 dopamine potentiation;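 active = potentiation over 3 SD above the plate norm, cut at about 30% in these data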; note: 0% is about no effect
Target sequence (P14416 whole entry, looked up): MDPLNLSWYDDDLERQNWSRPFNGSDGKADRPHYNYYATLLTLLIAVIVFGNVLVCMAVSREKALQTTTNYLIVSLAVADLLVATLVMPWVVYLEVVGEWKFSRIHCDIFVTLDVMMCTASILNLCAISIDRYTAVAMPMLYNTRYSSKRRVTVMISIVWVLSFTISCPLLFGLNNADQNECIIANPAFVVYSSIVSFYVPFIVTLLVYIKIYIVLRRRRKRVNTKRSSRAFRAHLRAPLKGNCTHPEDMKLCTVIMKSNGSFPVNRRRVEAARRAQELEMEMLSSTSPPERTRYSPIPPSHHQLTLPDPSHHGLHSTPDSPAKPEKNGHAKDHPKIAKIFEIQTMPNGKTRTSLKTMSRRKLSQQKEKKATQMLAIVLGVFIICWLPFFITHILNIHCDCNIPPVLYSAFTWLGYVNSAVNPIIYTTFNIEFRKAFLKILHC
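Cells plated with tetracycline inducer and held overnight at 30 C; calcium dye loaded 30–90 min at room temperature; baseline taken, compound added and read 180 s; EC20 dopamine then added and read 180 s.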
D2 ag-1 – human D2 receptor agonism in beta-arrestin assay. P14416. DiscoveRx PathHunter D2 beta-arrestin, luminescence, 90 min; 100% = 57 uM dopamine signal. activation, % (test concentration not listed). 360,000 compounds, 0.084% hits. AID 624465; in the data active = activation above about 40%; inconclusive = between about 15% and that limit
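DiscoveRx PathHunter D2 beta-arrestin cells (2,100/well) attached overnight, then compound-stimulated 90 min at 37 C in HBSS/10 mM HEPES/0.1% Tween-20 buffer; beta-galactosidase complementation read by luminescence after 1 h at ambient temperature. Dopamine 57 uM final (EC100) as control.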
D2 antag – antagonizes the human D2 dopamine receptor; P14416; HEK293 TREx D2 cells, calcium flux, dopamine EC80; inhibition, % at 10 µM; 340,000 compounds, 2% hits; in the data active = inhibition above about 30%; inactive = below that, where a call was filed; note: 0% is about no effect
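Measurement of antagonist activity uses fluorescent calcium dye in inducible HEK293 T-REx D2 cells: 10 s baseline, compound addition with 180 s read, EC80 dopamine addition with a further 180 s read.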
D2 ag-2 – D2 dopamine receptor (human) agonism. AID 485358. HEK293 T-REx D2 cells, calcium flux agonist mode. P14416. activation, % at 2 µM. 340,000 compounds, 0.53% hits;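 active = activation over 3 SD above normal in the single-dose calcium agonist read, cut at about 30% in these data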; note: 0% is about no effect
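Tetracycline-induced HEK293 T-REx cells with force-coupled D2 receptor, plated overnight at 30 C, loaded with no-wash calcium dye. After a 10 s baseline, compound was pin-added and calcium flux read kinetically for 180 s; calcium rises flagged agonists.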
D2 PAM-2 – human D2 receptor positive allosteric modulation; DiscoveRx D2 beta-arrestin cells, luminescence, 90 min; 100% = 57 uM dopamine signal; potentiation, % (concentration not given with the values); 360,000 compounds, 0.23% hits; P14416; in the data active = potentiation above about 50%; inconclusive = mostly about 30% to 49%
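D2 cells co-treated with compound plus 50 nM dopamine (EC20) for 90 min at 37 deg C to detect potentiation. Beta-arrestin recruitment was read as enzyme-fragment luminescence after 1 h at ambient temperature. Full response was set by 57 uM dopamine.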
D3 arrestin ag – confirmation of human D3 dopamine receptor agonists, beta-arrestin; shares compounds with D2 ag-2; DiscoveRx D3 beta-arrestin cells, luminescence, 90 min; Potency, µM (top dose mostly 76.9 µM), for inactives: at the top dose activation, hits mostly activators; 2,300 compounds, 4% hits; AID 720506;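 note: potency is the fitted concentration of half-maximal effect; 100% = dopamine control response; nearly all actives have a fitted effect of over 70% in size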
D2 ag-3 – activates human D2 dopamine receptor in D3 counterscreen; shares compounds with D2 ag-2; DiscoveRx PathHunter D2 beta-arrestin, luminescence, 90 min; response scale: percent relative to full dopamine signal; Potency, µM (highest dose often 76.9 µM), inactives show top-dose activation, hits mostly activators; 2,300 compounds, 5.9% hits; note: potency is the fitted concentration of half-maximal effect; % of control where 0% means no effect; nearly all actives have a fitted effect of over 70% in size
The depositor's hits bear a star; ! = not active in a repeat. Unless noted, calls come from the whole dose curve; as a rule, active = well fitted activation curve with a large enough effect; inconclusive = small, poorly fitted or top-dose-only effect; inactive = flat fitted curve, though single readings scatter.

What do the screens show for `CCCNC(=O)C(Cc1ccc(Br)cc1)NC(=O)c1ccc(C#N)cc1` (centres undefined)?
D2 PAM-1: -1; D2 ag-1: -2; D2 antag: 19; D2 ag-2: 0; D2 PAM-2: -1; D3 arrestin ag: -8%; D2 ag-3: -4%

What do the screens show for `COc1ccc(Cl)cc1NC(=O)CN1c2ccccc2S(=O)(=O)c2ccccc21`?
D2 PAM-1: -7; D2 ag-2: -1

Results for Cc1ccc(-n2nc3c(=O)n(CC(=O)NCc4ccccn4)nc(C)c3c2C)cc1 ?
D2 PAM-1: -17; D2 ag-1: 0; D2 antag: -5; D2 ag-2: 52*; D2 PAM-2: -6; D3 arrestin ag: -6%; D2 ag-3: -3%

Results for COCc1c(C(=O)N2CCN(CCOc3ccccc3)CC2)oc2ccccc12 ?
D2 PAM-1: -22; D2 ag-1: inconclusive; D2 antag: 77*; D2 ag-2: 80*; D2 PAM-2: 10; D3 arrestin ag: 0.32µM*; D2 ag-3: inconclusive

Results for CCOC(=O)C1(CCOc2ccccc2)CCN(CCCn2cccn2)CC1 ?
D2 PAM-1: -21; D2 ag-1: 2; D2 antag: 77*; D2 ag-2: 57*; D2 PAM-2: -13; D3 arrestin ag: 8%; D2 ag-3: 18%

How did CCC1Oc2ccc(C)cc2N(CC(=O)N2CCN(c3ccccc3OC)CC2)C1=O (centres undefined) do in these assays?
D2 PAM-1: 5; D2 ag-2: 0

How did O=C1CC(c2ccccc2)Cc2[nH]c(=O)c(C(=O)Nc3cccc(F)c3)cc21 (centres undefined) do in these assays?
D2 PAM-1: -2; D2 ag-2: 4

What do the screens show for `COc1cc(Nc2cc(C)nc3ncnn23)cc(OC)c1`?
D2 PAM-1: 5; D2 ag-1: 4; D2 antag: 26; D2 ag-2: 1; D2 PAM-2: -5

How did CCOC(=O)C1(CCOC)CCN(Cc2cccc(OCc3ccccc3)c2)CC1 do in these assays?
D2 PAM-1: -20; D2 ag-1: 1; D2 antag: 37*; D2 ag-2: 63*; D2 PAM-2: -4; D3 arrestin ag: 0%; D2 ag-3: 25%

What do the screens show for `CN(C)CCCNS(=O)(=O)c1cc(Cl)ccc1Cl`?
D2 PAM-1: -3; D2 ag-1: -2; D2 antag: 38*; D2 ag-2: -1; D2 PAM-2: -10

How did COc1cccc2c1ncc1c(-c3ccc(C)cc3)nn(-c3cccc([N+](=O)[O-])c3)c12 do in these assays?
D2 PAM-1: 4; D2 ag-2: 2

How did CCOC(=O)N1CCC(N2CCCC(C(=O)c3cccc(OC)c3)C2)CC1 (centres undefined) do in these assays?
D2 PAM-1: -24; D2 ag-1: 3; D2 antag: 40*; D2 ag-2: 50*; D2 PAM-2: -30; D3 arrestin ag: -10%; D2 ag-3: 3%

Results for COc1cccc(OCC(O)CN2CCN(c3ncccn3)CC2)c1 (centres undefined) ?
D2 PAM-1: -17; D2 ag-1: inconclusive; D2 antag: 69*; D2 ag-2: 78*; D2 PAM-2: 3; D3 arrestin ag: 15%; D2 ag-3: inconclusive

Results for OC(COc1ccc2c(c1)OCO2)CN1CCN(c2ccc(F)cc2)CC1 (centres undefined) ?
D2 PAM-1: -34; D2 ag-1: 1; D2 antag: 76*; D2 ag-2: 30; D2 PAM-2: -6; D3 arrestin ag: 5%; D2 ag-3: -1%

Results for CCCCOc1ccc(Cn2c(=O)oc3ccc(C)cc32)cc1 ?
D2 PAM-1: -10; D2 ag-2: 1

How did CCOC(=O)c1c(C)[nH]c(C(=O)OCc2ccccc2)c1C do in these assays?
D2 PAM-1: -3; D2 ag-1: -1; D2 antag: -4; D2 ag-2: 1; D2 PAM-2: -6

Results for O=C(C[n+]1cc(-c2ccccc2)n2c1CCC2)Nc1nc(-c2ccc(F)cc2)cs1 ?
D2 PAM-1: -23; D2 ag-1: 5; D2 antag: 76*; D2 ag-2: 76*; D2 PAM-2: -20; D3 arrestin ag: 24%; D2 ag-3: inconclusive

How did Fc1ccc(CN2CCC(Cc3ccccc3)CC2)cc1F do in these assays?
D2 PAM-1: -16; D2 ag-1: 0; D2 antag: -18; D2 ag-2: 0; D2 PAM-2: -6

How did Cn1c(=NC(=O)COc2ccccc2)sc2cc(F)cc(F)c21 do in these assays?
D2 PAM-1: 2; D2 ag-1: -6; D2 antag: -5; D2 ag-2: 1; D2 PAM-2: -7

What do the screens show for `Cc1ccc(CNC(=O)Cn2cc(S(=O)(=O)Cc3ccccc3F)c3ccccc32)cc1`?
D2 PAM-1: 7; D2 ag-2: -2

Results for O=C(Nc1ccnn1C1CCN(Cc2ccccc2OC(F)F)CC1)c1cccc(F)c1 ?
D2 PAM-1: -23; D2 ag-1: -3; D2 antag: 32*; D2 ag-2: 0; D2 PAM-2: -32

What do the screens show for `CCC(=O)N1CCc2cc(Br)cc(S(=O)(=O)CCC(=O)NCCc3cccc(C)c3)c21`?
D2 PAM-1: -11; D2 ag-2: 1

How did COc1cccc(S(=O)(=O)Nc2cccc(C(=O)N3CCCC3)c2)c1 do in these assays?
D2 PAM-1: -1; D2 ag-1: 6; D2 antag: -3; D2 ag-2: 0; D2 PAM-2: -5

Results for CCC(=O)c1ccc(OCC(O)CN2CCN(c3ccc(F)cc3)CC2)cc1 (centres undefined) ?
D2 PAM-1: -6; D2 ag-1: 0; D2 antag: 31*; D2 ag-2: 7; D2 PAM-2: -8; D3 arrestin ag: inconclusive; D2 ag-3: 18%

What do the screens show for `Cc1nc2c(C(=O)NCCCN(CC(C)C)CC(C)C)cnn2c(C)c1Cc1c(F)cccc1Cl`?
D2 PAM-1: -20; D2 ag-2: -1

Results for OC(CN1CCN(Cc2ccc3c(c2)OCO3)CC1)c1c[nH]c2ccccc12 (centres undefined) ?
D2 PAM-1: -31; D2 ag-1: -1; D2 antag: -1; D2 ag-2: 0; D2 PAM-2: -15

Results for CCOC(=O)N1CCN(C(=O)CSc2nnc(COc3ccccc3)o2)CC1 ?
D2 PAM-1: -8; D2 ag-1: 1; D2 antag: 2; D2 ag-2: -2; D2 PAM-2: 0

What do the screens show for `CC(=O)c1ccc(OC(C)C(=O)OCC(=O)NCCc2ccccc2)cc1` (centres undefined)?
D2 PAM-1: 7; D2 ag-1: 1; D2 antag: 18; D2 ag-2: 0; D2 PAM-2: 7; D3 arrestin ag: 2%; D2 ag-3: -1%

How did CC(C)n1cc(C(=O)N2CCCC(N3CCN(c4cccc(Cl)c4)CC3)C2)cn1 (centres undefined) do in these assays?
D2 PAM-1: -13; D2 ag-1: 3; D2 antag: 8; D2 ag-2: 52*; D2 PAM-2: -10; D3 arrestin ag: 6%; D2 ag-3: 9%
